# CD11b adhes enh – CD11b/CD18-fibrinogen binding enhancement. P05107+P11215. K562 CD11b/CD18 adhesion to fibrinogen, ATPlite luminescence. activation, % at 10 µM. hit rate 0.07% among 93,000. AID 1499;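 active = 10 µM primary screen giving 50% or more activity, confirmed by 40% or more on retest at that dose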
# Target sequence (P05107 whole entry, looked up, other chains not shown): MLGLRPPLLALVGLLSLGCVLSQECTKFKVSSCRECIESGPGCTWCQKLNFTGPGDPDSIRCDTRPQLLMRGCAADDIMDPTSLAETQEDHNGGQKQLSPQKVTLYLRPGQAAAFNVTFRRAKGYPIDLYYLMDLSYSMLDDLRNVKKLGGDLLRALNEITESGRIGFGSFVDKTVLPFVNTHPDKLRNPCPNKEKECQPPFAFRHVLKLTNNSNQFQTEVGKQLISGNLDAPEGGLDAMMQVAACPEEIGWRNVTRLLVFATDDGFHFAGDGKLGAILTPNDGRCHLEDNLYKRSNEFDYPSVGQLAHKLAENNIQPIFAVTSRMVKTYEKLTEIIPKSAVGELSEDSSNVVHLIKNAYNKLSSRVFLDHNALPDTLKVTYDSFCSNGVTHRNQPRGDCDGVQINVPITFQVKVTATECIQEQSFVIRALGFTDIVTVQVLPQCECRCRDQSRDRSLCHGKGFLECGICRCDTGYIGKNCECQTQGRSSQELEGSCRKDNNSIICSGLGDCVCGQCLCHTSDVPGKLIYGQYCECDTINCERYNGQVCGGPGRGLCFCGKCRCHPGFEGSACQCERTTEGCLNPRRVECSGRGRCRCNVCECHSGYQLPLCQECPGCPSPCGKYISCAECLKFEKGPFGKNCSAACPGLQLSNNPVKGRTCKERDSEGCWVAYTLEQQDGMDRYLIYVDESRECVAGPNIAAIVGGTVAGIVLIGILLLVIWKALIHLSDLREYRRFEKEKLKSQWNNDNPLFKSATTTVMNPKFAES
# CYP2C9 inh – blocks human cytochrome P450 2C9; P11712; CYP2C9 Supersomes, luciferin-H conversion, luminescence; inhibition, % at 5 µM; hit rate 20% among 96,000; AID 777;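 active = blocking of liver enzyme CYP2C9 beyond about 50% at 5 µM, limit read from the data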
# CYP2C19 act – activators of human cytochrome P450 2C19; 96,000 tested, under 10 active; recombinant CYP2C19, luciferin-H EGE luminescence; stronger effect = higher value; 0 = fully inhibited enzyme, 1 = untreated enzyme; activation factor at 5 µM; P33261;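 active = activation factor of at least 2 at 5 µM in the primary screen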;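 note: 0 = wells with 2.5 mM tranylcypromine and 1 = vehicle-only wells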
# Mac1 fbg inh – blocks human CD11b/CD18 adhesion to fibrinogen | P05107+P11215 | K562 CD11b/CD18 adhesion to fibrinogen, ATPlite luminescence; Mn2+ added to activate the integrin | inhibition, % at 10 µM | hit rate 0.54% among 93,000;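 active = primary inhibition of 50% or more at 10 µM, then 40% or more on retest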
# CYP2C9 activ – CYP2C9 (human) activation. recombinant CYP2C9, luciferin-H conversion, luminescence; stronger effect = higher value; factor 1 = untreated enzyme, 0 = blocked. activation factor at 5 µM. AID 1024. hit rate 1.4% among 96,000. P11712;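 active = activation factor of 2 or more for CYP2C9 at a 5 µM dose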;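 note: 0 = sulfaphenazole-blocked wells and 1 = vehicle-only wells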
# CYP2C19 inhib – blocks human cytochrome P450 2C19; P33261; CYP2C19 Supersomes, luciferin-H EGE luminescence, 30 min; inhibition, % at 5 µM; hit rate 21% among 96,000; AID 778;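 active = CYP2C19 inhibition above a set limit at 5 µM in the primary screen, cut at about 50% in these data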;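 note: plate controls were negative control wells for no effect and 2.5 mM tranylcypromine positive control for full effect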
# An asterisk follows results filed as active; · = not tested or not shown. This is a sample that favours compounds with a hit; in the whole collection about 28% have one here.
SMILES,CD11b adhes enh,CYP2C9 inh,CYP2C19 act,Mac1 fbg inh,CYP2C9 activ,CYP2C19 inhib
Brc1cccc(CN2CCCCCCC2)c1,-1,-13,0.2,-1,1.1,77*
O=[N+]([O-])/C(C(Cl)=C(Cl)Cl)=C(\Nc1ccc(F)cc1)n1cncn1,-1,42,0.8,-20,0.6,17
CCN(CC)CC(C(=O)N(CC)CC)P(=O)(c1ccccc1)c1ccccc1 (stereo not drawn),-2,-6,1.1,13,1.1,-10
N#Cc1ccc(Oc2ccc(/C=N/O)cn2)cc1,1,-11,0.7,-17,1.1,26
CCC(=O)c1cn(CC(=O)NCc2cccnc2)c2ccccc12,-1,91*,0.1,-16,0.1,86*
CC1(C)CNC(=O)c2sc(N3CCOCC3)nc2C1,0,-22,1.2,-4,1.2,-16
Cc1cc(-c2ccccc2)c(C#N)c(SCC(N)=O)n1,4,-198,0.6,-3,3*,41
COc1ccc(S(=O)(=O)N2CCC(C(=O)NCCC3=CCCCC3)CC2)cc1C,-2,9,0.6,0,0.9,38
O=C1N=C(N2CCN(c3cccc4ccccc34)CC2)S/C1=C/c1cccs1,-2,-6,0.5,1,1.1,54*
O=C(C1CCCO1)N1CCc2ccccc21 (stereo not drawn),-1,-39,1.1,-32,1.4,-7
CCn1c(Cc2ccccc2)nnc1SCC(=O)Nc1ccc2c(c1)OCCO2,·,58*,0.3,·,0.4,68*
CN1C2CCC1CC(OC(=O)c1c[nH]c3ccccc13)C2 (stereo not drawn),-1,17,0.9,-25,0.8,10
COc1cc(C2C(C(=O)c3ccc(C)o3)=C(O)C(=O)N2c2cc(C)on2)cc(Br)c1O (stereo not drawn),3,66*,1,-27,0.3,-4
O=C(O)CCC(=O)N1CCc2cc(S(=O)(=O)N3CCC(Cc4ccccc4)CC3)ccc21,-5,18,0.7,16,0.8,33
COc1ccc(NC(=O)CSc2ccc3c4c(cccc24)C(=O)c2ccccc2-3)cc1,·,84*,0.7,·,0.2,28
CCOC(=O)CSc1nnc(SCCN2C(=O)c3ccccc3C2=O)s1,1,83*,0.6,-3,0.2,42
Cc1ccc(NC(=O)c2cc(=O)c3ccccc3o2)cc1,-4,7,0.7,16,0.9,30
O=C(Cc1ccccc1[N+](=O)[O-])NCCSCc1c(F)cccc1Cl,·,-6,1.1,·,1.1,-6
COc1cccc(NC2=Nc3cccc4cccc2c34)c1,0,·,·,8,·,·
CCN(CC)CCOC(=O)c1ccc2c(c1)OCCO2,0,2,0.9,-20,1,8
CCOc1ccc(N(C(C)C(=O)N/N=C(\C)c2cccc(NC(=O)c3ccccc3)c2)S(C)(=O)=O)cc1 (stereo not drawn),·,69*,0.2,·,0.3,76*
CC(=NCCN1CCNCC1)C1=C(O)CC(C)(C)CC1=O,-1,13,1,-7,0.9,2
CCN(CC)C(=O)CN(c1ccc(C)cc1)S(=O)(=O)c1ccc(SC)cc1,·,31,0.8,·,0.7,21
O=C(/C=C\Nc1ccccn1)c1ccccc1,-4,38,0.2,17,0.6,79*
COCCCNS(=O)(=O)c1ccc(OC)c(Cl)c1Cl,0,-268,0.1,-6,3.7*,88*
SMILES,CD11b adhes enh,CYP2C9 inh,CYP2C19 act,Mac1 fbg inh,CYP2C9 activ,CYP2C19 inhib
Cn1cc(C(=O)NC2CCCCCCC2)c(=O)c2cc(S(=O)(=O)N3CCCC3)ccc21,25,84*,0.9,0,0.2,6
COC(=O)C(C)N1C(=O)S/C(=C\c2cc(C)n(-c3ccccn3)c2C)C1=O (stereo not drawn),-5,80*,0.8,17,0.2,24
COc1ccc(Cn2c(CCC(=O)Nc3ccc(CC#N)cc3)nc3cccnc32)cc1,-2,12,1,-4,0.9,4
CCOc1ccc(N(CC)C(=O)COc2cc(=O)n(C)c3ccccc23)cc1,2,70*,0.8,-12,0.3,23
CCN(CC)CCNC(=O)c1cn(CC)c2ccc(S(=O)(=O)N(C)C)cc2c1=O,26,-5,1,-2,1.1,-5
COC(=O)CN1C(=O)Nc2ccc(Br)cc2C1c1ccccc1Cl (stereo not drawn),-4,25,0.6,11,0.8,44
CCC(CC)C(=O)Nc1cc(C)cc(C)c1,-2,25,0.8,0,0.7,18
CC(=O)c1ccc(N(C(=O)Cc2c[nH]c3ccccc23)C(C(=O)NC2CCCCC2)c2cccs2)cc1 (stereo not drawn),-2,58*,0.4,-1,0.4,65*
CCN(CC(=O)Nc1ccc2c(c1)OCCO2)c1nc(-c2cccnc2)nc2ccccc12,-1,56*,0.3,3,0.4,66*
Cc1cc(NC(=O)COn2nnc3ccc(Cl)cc32)no1,-2,77*,0.6,-1,0.2,36
Cc1ccc(C)c(OCc2nc(-c3cccnc3)no2)c1,-4,31,0.1,12,0.7,90*
CCCCCCc1cc2cc(-c3nnc(-c4ccccc4O)o3)c(=O)oc2cc1O,-2,90*,0.9,98*,0.1,14
O=C(NC1CCCCC1)N(C1=NCCCCC1)c1ccc(Br)cc1,2,·,·,25,·,·
Cc1nn(-c2ccccc2)c(Cl)c1/C=C(\CC(=O)O)c1nc2ccccc2s1,-2,74*,0.8,2,0.3,19
Nn1c(-c2ccccn2)nnc1-c1ccccn1,1,-6,0.8,-8,1.1,17
CCOC(=O)C(C)Sc1ncc(-c2ccc(Cl)cc2)cn1 (stereo not drawn),4,16,0.8,-7,0.8,18
O=c1c2ccccc2nc(-c2ccco2)n1Cc1ccccc1,0,23,0.7,1,0.8,30
COc1cc(Nc2nnc(C)s2)c(Cl)cc1Cl,-2,9,0.8,2,0.9,21
CCCCNC(=O)OCCNC(=O)NC,7,5,1,1,1,3
Fc1ccc(C[n+]2csc3ccccc32)cc1,·,60*,0.6,·,0.4,42
COC(=O)c1ccc(N2C(=O)CC(NCc3ccccc3)C2=O)cc1 (stereo not drawn),-3,17,0.6,-10,0.8,43
CCOc1ccc(NS(=O)(=O)c2ccc(NS(=O)(=O)c3ccc(SC)cc3)cc2)cc1,-4,87*,0.7,30,0.1,35
O=C(CSc1nc(-c2ccccc2)cs1)N1CCN(C(=O)c2ccco2)CC1,2,-16,0.4,-3,1.2,62*

# Screening data: PubChem BioAssay, Sanford-Burnham Center for Chemical Genomics
